Values joined by “and” are separate entries in the source; they are usually repeats but may differ in a detail not shown here. Equal values may be shown once. Hit rate of the full screen: of about 360,000 compounds, about 2,400 (0.67%) were called active. This excerpt belongs to a sample that is enriched for actives. Values without a mark were called inactive.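 The calls were made as follows: active = inhibition above about 55% (limit read from the data); inconclusive = no clear call, values can overlap the other calls; inactive = the rest.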
assay: LAMP-1 surface exposure blockers, TALL-104 cells – cell-based, flow cytometry, MLPCN library, primary screen (AID 651702); conditions: TALL-104 LAMP-1 surface exposure, at 10 µM, stronger effect = higher value, cells stimulated with thapsigargin and PMA

| Structure (SMILES) | inhibition |
| --- | --- |
| COc1cccc2oc(CCc3ccccc3)cc(=O)c12 | -4.5% |
| Cc1c(Cl)cccc1NC(=O)CCC(=O)N/N=C/c1ccco1 | 4.7% |
| CN1CCN(CCCCOc2cccc3ccccc23)CC1 | 24.7% |
| COc1cc(OC)cc(-c2c(-c3ccc(F)cc3)c3cc(-c4ccc5cc[nH]c5c4)ccc3n2C)c1 | -0.5% |
| COc1ccc(C2CC(c3cccs3)=NN2c2nc(C)c(C(C)=O)s2)cc1OC (stereo not drawn) | 87.5% (active) |
| CC(NC(=O)CN(C)S(=O)(=O)c1ccc(F)cc1)C1CC2CCC1C2 (stereo not drawn) | 0.1% |
| CCc1oc(-c2ccc(OC)cc2)c(C(=O)OCCCCCO)c1C(C)OCCO (stereo not drawn) | 3.7% |
| CC(C(=O)NCC1CCCCC1)N(C)Cc1cccc(Cl)c1 (stereo not drawn) | 0.2% |
| COc1c(C)cc(C(=O)C2CCCN(S(=O)(=O)c3c(C)noc3C)C2)cc1C (stereo not drawn) | -1.1% |
| CCN(CC(=O)Nc1ccccc1C(=O)NC1CC1)Cc1cccs1 | -0.1% |
| COC(=O)[C@H](C)[C@H]1C[C@]1(C)[C@H](NC(=O)OCc1ccccc1)c1ccccc1 | 5.6% |
| CC[C@@H]1CCCCc2ccccc2[C@@H](C(=O)C[C@H](O)CC(C)=O)OC1=O | -4.4% |
| COc1cc(OC)c2c(-c3cccc(-c4cccc(N)c4)c3)cc(=O)oc2c1 | 4.4% |
| O=C(NCc1cccnc1)c1ccc(CS(=O)(=O)c2ccc(Br)cc2)o1 | 2.2% |
| O=C(Cn1c[n+](CC(=O)c2ccc([N+](=O)[O-])cc2)cn1)c1ccc([N+](=O)[O-])cc1 | 0.3% and 0% |
| CC(=O)OCC(=O)C1(O)CCC2C3CC(C)C4=CC(=O)CCC4(C)C3C(O)CC21C (stereo not drawn) | -8.4% |
| CCc1cc(C(=O)N(CC)CC(=O)Nc2c(F)cccc2F)sc1C | 18.1% |
| COc1ccc(-c2c(-c3ccc(OC)cc3O)nc(C)nc2C(F)(F)F)cc1 | 27.6% |
| O=C(CC(n1cncn1)C(Cl)(Cl)Cl)c1ccc([N+](=O)[O-])cc1 (stereo not drawn) | 67.9% (active) |
| CCCCCCCCCCOC(=O)Cn1c(COc2ccc(C)cc2)[n+](C)c2ccccc21 | 79.9% (active) |
| COc1cc(NC(=O)c2ccccc2)c(OC)cc1NC(=O)Cc1ccccc1 | 0% |
| CN(C)c1ccc(N/C=C/C(=O)C(F)(F)F)cc1 | 0.5% |
| COc1cccc(CNc2nc(NCc3ccccc3OC)nc3ccsc23)c1 | 73.8% (active) |
| N=c1c2c(-c3ccccc3)c(-c3ccccc3)oc2ncn1Cc1ccco1 | 59.7% (active) |

| Structure (SMILES) | inhibition |
| --- | --- |
| COc1ccc(OC)c(NC(=O)CN(C)CCOc2ccc(Br)cc2)c1 | 93.7% (active) |
| CC1CC(C)CN(CCOc2cccc3ccccc23)C1 (stereo not drawn) | 7.6% |
| Cc1cccc(C)c1NC(=O)C(Cl)C(=O)c1ccccc1 (stereo not drawn) | 72.7% (active) |
| CN1CCN(C2=NCCO2)CC1 | -6.4% |
| Cc1cccc(C)c1NC(=O)CCS(=O)(=O)c1cccc2nsnc12 | -2.7% |
| Cn1c(=O)c([N+](=O)[O-])c(Oc2ccccc2)c2ccccc21 | -0.7% |
| CCn1nc(C(=O)NNS(=O)(=O)c2cc(/C=C/C(=O)O)cc(OC)c2OC)c2ccccc2c1=O | 1.1% |
| OC(COc1ccc(CN2CCSCC2)cc1)CN1CCCCC1 (stereo not drawn) | 19.9% |
| CCOC(=O)CSc1nc2c(sc(=S)n2CCc2ccccc2)c(=O)n1Cc1ccco1 | 55.7% (active) |
| Cc1cc2nc3n(c2cc1C)CC1CC(C(=O)NCCC(C)C)N(C)C31 (stereo not drawn) | -4.6% |
| NNC(=O)C1CC(O)CN1S(=O)(=O)c1ccc(Cl)cc1 (stereo not drawn) | -0.1% |
| CCCCN1CC(COCc2ccccc2)OCCS1(=O)=O (stereo not drawn) | -5.6% |
| Cn1cnc(S(=O)(=O)Nc2ccc3c(c2)OCCO3)c1 | 5.9% |
| Cc1noc(C)c1COC(=O)Cn1c(C)nc2ccccc21 | -0.2% |
| O=C(NCc1cccs1)c1ccc(Br)o1 | -0.6% |
| CCOc1ccc(C(C)=O)cc1COC(=O)c1cnc(Cl)c(Cl)c1 | 57.6% (active) |
| Cc1cccc(NC(=O)c2cccc(C(=O)Nc3cccc(C)c3C)n2)c1C | -1.9% |
| Cc1ccc2oc(C(=O)N3CCN(C)C[C@@H]3C(C)C)c(C)c2c1 | 1.3% |
| COCCNc1ncnc2c1ncn2[C@H]1CN(Cc2ccc(OC)cc2)C[C@@H](CO)O1 | 0.2% |
| CN(c1ccccc1)S(=O)(=O)c1ccc(C(=O)NCc2cccnc2)cc1 | -0.5% |
| Oc1ccc2ccccc2c1N=Nc1nccs1 | 61.9% (active) |
| CC(O)CN(Cc1ccc(Cl)cc1)CC(C)O (stereo not drawn) | 0.5% |
| CC1Cc2nc(SCC(=O)Nc3ccccc3F)n(C)c(=O)c2S1 (stereo not drawn) | 3.3% |
| CCOc1ccc(Cl)cc1-c1cc(C(=O)NCc2cccs2)[nH]n1 | 66.5% (active) |

| Structure (SMILES) | inhibition |
| --- | --- |
| O=C(CNC(=O)N1CC(=O)Nc2ccccc21)Nc1ccc(Br)cc1F | 4.6% |
| Cc1ccc2[nH]cc(CCNC(=O)C3CCCCC3)c2c1 | -2.8% |
| COc1ccccc1C(=O)NCCC(=O)NN1C(=O)NC2(CCCCC2)C1=O | 4% |
| Cc1ccc(NC(=O)Nc2cc(-c3ccccc3)nn2C)cc1Cl | 3% |
| O=S(=O)(Nc1ccc(O)c2ccccc12)c1ccc(OC(F)(F)F)cc1 | 60.2% (active) |
| Oc1ccccc1-c1cc(-c2ccc(Cl)cc2)n[nH]1 | 92.9% (active) |
| Cc1cc(C)cc(N(CC(=O)NCCSCc2ccco2)S(C)(=O)=O)c1 | -4.7% |
| CC1(C2CC2)NC(=O)N(CC(=O)N2CCN(c3ccccc3F)CC2)C1=O (stereo not drawn) | 2% |
| CC1CCC(CN2CCN=C2N(C)C)CC1 (stereo not drawn) | 8.2% |
| COc1cccc(CN(C)CC(=O)NCc2ccccc2Cl)c1OC | -3.5% |
| O=C(Cn1nnc(-c2ccc(CN3CCOCC3)cc2)n1)NC1CCCCC1 | -4.2% |
| Cc1cccc(N(CC(=O)Nc2ccc(-c3nc4ccc(C)cc4s3)cc2)S(C)(=O)=O)c1 | 68% (active) |
| Cc1ccc(N(CC(=O)Nc2cc(C)cc(C)c2)S(=O)(=O)c2cccc3nonc23)cc1 | 2.1% |
| CCOC(=O)CN1CC23C=CC(O2)C(C(=O)Nc2ccc(F)cc2)C3C1=O (stereo not drawn) | 1.3% |
| CC(=O)NC(c1ccccc1)c1nc(-c2cccc(C(C)C)c2)cs1 (stereo not drawn) | -1.9% |
| OCCNc1nc(Nc2ccc(Cl)c(Cl)c2)nc2ccccc12 | 57.7% (active) |
| COC(=O)[C@H](Cc1ccccc1)NC(=O)[C@@H]1C[C@H]1[C@@H](NC(=O)OCc1ccccc1)c1ccccc1 | 106% (active) |
| CC(C)C(=O)NCc1cc(-c2ccc(Cl)cc2)no1 | 0.2% |
| Cc1oc(-c2cccc(Cl)c2)[n+]([O-])c1C | 8% |
| COc1ccc(CCNC(=O)NS(=O)(=O)c2ccc(C)cc2)cc1OC | -3.4% |
| O=C(NCCN1CCOCC1)c1cccc(S(=O)(=O)Nc2ccc(F)cc2)c1 | -1.1% |
| Cc1ccc(-c2ccnc3nc(Sc4ncc(C(F)(F)F)cc4Cl)nn23)cc1 | 67.5% (active) |
| CN1C(C(=O)NCC2CC2)CC2Cn3c(nc4ccccc43)C21 (stereo not drawn) | -1.8% |
| O=C(CCc1nnc2ccc(NCc3ccccc3Cl)nn12)NCC1CCN(C2CCCC2)C1 (stereo not drawn) | -2.5% |

| Structure (SMILES) | inhibition |
| --- | --- |
| Cn1c(C(=O)N2CCCC(C(=O)NCc3ccccc3)C2)cc2sccc21 (stereo not drawn) | -4.6% |
| CSCCC(C(=O)NC(C)(C)C)n1c(-c2ccccc2)nc2ccccc21 (stereo not drawn) | -0.9% |
| O=C(NCc1ccc(F)cc1)C(c1ccccc1)N(C(=O)c1csnn1)C1CC1 (stereo not drawn) | -3.2% |
| CCOC(=O)C1C(C)C(C(C)(C)C)N(S(=O)(=O)c2ccc(C)cc2)C1c1ccccc1 (stereo not drawn) | -9.6% |
| CSCCC(NC(=O)COc1ccccc1)C(=O)N1CCN(c2cccc(C(F)(F)F)c2)CC1 (stereo not drawn) | 1.5% |
| Cc1ccc(S(=O)(=O)NCC(=O)NNC(=O)c2ccc(Br)cc2)cc1C | -1.3% |
| COc1ccccc1-c1nc(C(F)(F)F)c(OC)o1 | 1.1% |
| O=C(Nc1ccc(Br)cc1)c1cccc(NC(=O)C2C3CC4OC(=O)C2C4C3)c1 (stereo not drawn) | 11% |
| Cc1cccc(Nc2nnc(SCC(=O)c3c(N)n(C4CC4)c(=O)[nH]c3=O)s2)c1C | 0.1% |
| O=C(CSc1nnc(-c2ccoc2)o1)N1CCOCC1 | -6.6% |
| COc1cc(C(=O)Nc2cc(C(F)(F)F)ccc2N2CCOCC2)ccc1O | -2.1% |
| COc1ccc(S(=O)(=O)N(C)C[C@@H]2Oc3ccc(NS(=O)(=O)c4cn(C)cn4)cc3C(=O)N([C@@H](C)CO)C[C@@H]2C)cc1 | -0.8% |
| Cc1cc(SCC(=O)c2ccccc2)nc(SCC(=O)c2ccccc2)n1 | 78.5% (active) |
| CCn1c(-c2ccoc2C)n[nH]c1=S | 0.6% |
| CC[C@@H]1CC2=C(C(=O)OC(C)(C)O2)[C@@H](CC)O1 | -0.8% |
| O=C(Nc1ccc(Cl)cc1)Nc1nnc(/C=C/c2ccccc2)s1 | 70.9% (active) |
| CC1CCCCC1NC(=O)Cn1c(=O)cnc2ccccc21 (stereo not drawn) | 25.2% |
| Cc1ccc(C(C)C)c(OCc2nnc(SCC(=O)Nc3nccs3)n2C)c1 | 1.2% |
| COc1ccccc1N1CCN(c2ccc([N+](=O)[O-])nc2)CC1 | -3.5% |
| Cc1ccc(S(=O)(=O)NCCSC(C)(C)C)cc1 | 11% |
| CCOC(=O)N1CCN(c2cc(C)c([N+](=O)[O-])cc2F)CC1 | -1% |
